Measurements published in the supplement of paper PMC9177965.

How the values were obtained:
[1] = tested on: HT29 RNF43 G659fs (RNF43 659mut, CRISPR-edited); assay: cell viability activity relative to DMSO (negative = inhibition); higher = more viable cells (less growth inhibition); conditions: 5 µM; 96 h
Protocol: (§1)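 Broad Repurposing Library primary screen at a single dose of 5 uM. HT29 sg-Ctrl and HT29 RNF43 G659fs CRISPR-edited isogenic cells were seeded at 2500 cells/well in 384-well plates in duplicate and treated for 96 h. Viability was read by CellTiter-Glo and reported as % activity relative to DMSO, with MG132 as the positive control (negative = growth inhibition).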

[2] = tested on: HT29 sg-Ctrl (RNF43 wildtype); assay: as above; conditions: 5 µM; 96 h
Protocol: as §1

| SMILES | cell viability activity [1] | cell viability activity [2] |
| --- | --- | --- |
| NS(=O)(=O)OC[C@@H]1C[C@@H](n2ccc3c(N[C@H]4CCc5ccccc54)ncnc32)C[C@@H]1O | -78% | -63.2% |
| Nc1nc2[nH]cnc2c(=S)[nH]1 | -81.6% | -73.9% |
| COc1cc2ncn(-c3cc(OCc4ccccc4C(F)(F)F)c(C(N)=O)s3)c2cc1OC | -72.5% | -65.4% |
| O=C1NCN(c2ccccc2)C12CCN(CCCC(c1ccc(F)cc1)c1ccc(F)cc1)CC2 | -27.2% | -69.5% |
| CCCS(=O)(=O)Nc1ccc(F)c(C(=O)c2c[nH]c3ncc(Cl)cc23)c1F | -46.8% | -47.2% |
| O=C(/C=C/c1cccc(S(=O)(=O)Nc2ccccc2)c1)NO | -88.3% | -73.9% |
| CN1CCc2c(c3ccccc3n2Cc2ccccc2)C1 | -59.2% | -56.9% |
| CCc1nc(C(N)=O)c(Nc2ccc(N3CCC(N4CCN(C)CC4)CC3)c(OC)c2)nc1NC1CCOCC1 | -46.8% | -61.8% |
| Clc1ccc2c(c1)CCc1cccnc1C2=C1CCNCC1 | -39.8% | -28.4% |
| Cn1cc(-c2ccc(S(=O)(=O)n3ccc(/C=C/C(=O)Nc4ccccc4N)c3)cc2)cn1 | -62.6% | -63.3% |
| Cc1ccccc1CN1C(=O)C2=C(CCN(Cc3ccccc3)C2)N2CCN=C12 | -72.9% | -76.7% |
| NNc1nncc2ccccc12 | -46.5% | -40.8% |
| CCCCC(CC)CNC(=N)NC(=N)NCCCCCCNC(=N)NC(=N)NCC(CC)CCCC (stereo not given) | -90.6% | -88.4% |
| COc1c/c(=C2\C=c3ccccc3=N2)[nH]/c1=C\c1[nH]c(C)cc1C | -93.8% | -88.7% |
| N#Cc1ccc(COC[C@H]2O[C@@H](n3c(NCc4ccc(Cl)c(Cl)c4)nc4c(N)ncnc43)[C@H](O)[C@@H]2O)cc1 | -24.9% | -31.3% |
| C1CCC(C(CC2CCCCN2)C2CCCCC2)CC1 (stereo not given) | -92.4% | -89% |
| Cc1cccc(Nc2nc(-c3ccncc3)cs2)c1 | -85.7% | -55.8% |
| O=[N+]([O-])c1ccc2c(c1)S(=O)(=O)C=C2 | -95% | -91% |
| COc1ccc(N(C)c2nc(C)nc3ccccc23)cc1 | -59.2% | -68% |
| Nc1nc(Cl)nc2c1ncn2[C@@H]1O[C@H](CO)[C@@H](O)[C@@H]1F | -30.3% | -63.4% |
| O=C1NC(=O)[C@@H](c2cn3c4c(cccc24)CCC3)[C@@H]1c1c[nH]c2ccccc12 | -50.8% | -61.7% |
| CN(C)C/C=C/C(=O)Nc1cc2c(Nc3ccc(F)c(Cl)c3)ncnc2cc1O[C@H]1CCOC1 | -26.4% | -19.3% |
| OC1(c2ccc(Cl)c(C(F)(F)F)c2)CCN(CCCC(c2ccc(F)cc2)c2ccc(F)cc2)CC1 | -83% | -60.6% |
| CNCc1ccc(-c2cc(-c3nc(-c4ccc(S(=O)(=O)C(C)C)cc4)cnc3N)on2)cc1 | -78.3% | -74.5% |
| COc1ccc2c(O[C@@H]3C[C@H]4C(=O)N[C@]5(C(=O)NS(=O)(=O)C6CC6)C[C@H]5/C=C\CCCCN(C)C(=O)[C@@H]4C3)cc(-c3nc(C(C)C)cs3)nc2c1C | -30% | -23.2% |
| COc1ccc(S(=O)(=O)N(C(C)=O)c2ccccc2/C=C/c2cc[n+]([O-])cc2)cc1 | -65.7% | -75.5% |
| c1ccc2c(-c3cnn4cc(-c5ccc(N6CCNCC6)cc5)cnc34)ccnc2c1 | -95.2% | -95.7% |

| SMILES | cell viability activity [1] | cell viability activity [2] |
| --- | --- | --- |
| CC(C=CC(=O)NO)=CC(C)C(=O)c1ccc(N(C)C)cc1 (stereo not given) | -95.2% | -94.9% |
| Cc1nnc(C[C@@H]2C=C(c3ccc(Cl)cc3)c3ccccc3-n3c(C)nnc32)o1 | -63.5% | -64.7% |
| Cc1ccc(C(=O)N(CCCN)[C@@H](c2oc3cc(Cl)ccc3c(=O)c2Cc2ccccc2)C(C)C)cc1 | -63.6% | -78.3% |
| CC(C)NCCCn1c(Sc2cc3c(cc2I)OCO3)nc2c(N)ncnc21 | -87% | -85.8% |
| Cn1cncc1[C@@](N)(c1ccc(Cl)cc1)c1ccc2c(c1)c(-c1cccc(Cl)c1)cc(=O)n2C | -30.6% | -33.3% |
| N#Cc1ccncn1 | -26.7% | -18.3% |
| C=CC(=O)Nc1cccc(Nc2nc(Nc3ccc(OCCOC)cc3)ncc2F)c1 | -33.3% | -44.1% |
| CNC(=O)c1nn(C)c2c1C(C)(C)Cc1cnc(Nc3ccc(N4CCN(C)CC4)cc3)nc1-2 | -66.2% | -74.1% |
| C[C@@H](Oc1ccc2[nH]nc(/C=C/c3cnn(CCO)c3)c2c1)c1c(Cl)cncc1Cl | -87.9% | -88.8% |
| CN(c1ccccc1CNc1nc(Nc2ccc3c(c2)CC(=O)N3)ncc1C(F)(F)F)S(C)(=O)=O | -45.3% | -57.8% |
| O=C(NC1CCNCC1)c1n[nH]cc1NC(=O)c1c(Cl)cccc1Cl | -82.8% | -83.8% |
| CN(C)Cc1c(C(=O)NCCOc2ccc(C(=O)NO)cc2)oc2ccccc12 | -94.9% | -85.2% |
| Cc1cnc(Nc2ccc(OCCN3CCCC3)cc2)nc1Nc1cccc(S(=O)(=O)NC(C)(C)C)c1 | -95% | -92.4% |
| Clc1ccc(COC(Cn2ccnc2)c2ccc(Cl)cc2Cl)cc1 (stereo not given) | -23.9% | -14.6% |
| CCCS(=O)(=O)Nc1ccc(F)c(C(=O)c2c[nH]c3ncc(-c4ccc(Cl)cc4)cc23)c1F | -35.4% | -47.2% |
| C=CC(=O)Nc1cc(Nc2nccc(-c3cn(C)c4ccccc34)n2)c(OC)cc1N(C)CCN(C)C | -82.3% | -50.6% |
| Cc1cc(-c2ccc(/N=N/c3ccc4c(S(=O)(=O)O)cc(S(=O)(=O)O)c(N)c4c3O)c(C)c2)ccc1/N=N/c1ccc2c(S(=O)(=O)O)cc(S(=O)(=O)O)c(N)c2c1O | -43.7% | -20.4% |
| COc1cc(OC)c(/C=C/S(=O)(=O)Cc2ccc(OC)c(NCC(=O)O)c2)c(OC)c1 | -58.2% | -54.8% |
| CN(C)C(=O)CCSC(SCCC(=O)O)c1cccc(/C=C/c2ccc3ccc(Cl)cc3n2)c1 (stereo not given) | -22.6% | 5.04% |
| CCN(CC)CC1CCN(c2ncc3ncnc(Nc4ccc(F)c(Cl)c4)c3n2)CC1 | -37.1% | -16.4% |
| Cn1c(Nc2ccc(C(F)(F)F)cc2)nc2cc(Oc3ccnc(-c4ncc(C(F)(F)F)[nH]4)c3)ccc21 | -82% | -67.4% |
| N#Cc1ccc(Cn2cncc2CN2CCN(c3cccc(Cl)c3)C(=O)C2)cc1 | -45.7% | -43.4% |
| Cc1cccc(/C=N/Nc2cc(N3CCOCC3)nc(OCCc3ccccn3)n2)c1 | -66% | -62.4% |
| CO[C@@H](C(=O)N1Cc2[nH]nc(NC(=O)c3ccc(N4CCN(C)CC4)cc3)c2C1)c1ccccc1 | -62% | -55.5% |
| COc1ccc(CCCOC(Cn2ccnc2)c2ccc(OC)cc2)cc1 (stereo not given) | -67.2% | -31.3% |
| O=C(/C=C/c1ccc2ccccc2n1)c1ccncc1 | -68.9% | -54% |
| c1cc(Nc2cc(C3CC3)[nH]n2)nc(Nc2ccc3nc[nH]c3c2)n1 | -29.4% | -65.9% |

| SMILES | cell viability activity [1] | cell viability activity [2] |
| --- | --- | --- |
| S=c1[nH]cnc2nc[nH]c12 | -51.6% | -49.4% |
| C/C(=N/Nc1nnc2c(n1)[nH]c1c(C)cccc12)c1ccccn1 | -87.6% | -86.8% |
| CN(C)CCOc1ccc(/C(=C(/CCCl)c2ccccc2)c2ccccc2)cc1 | -85.2% | -82.8% |
| CN(C)C/C=C/C(=O)Nc1cccc(C(=O)Nc2cccc(Nc3ncc(Cl)c(-c4c[nH]c5ccccc45)n3)c2)c1 | -91.7% | -94.7% |
| C[C@@H](NC(=O)c1ncnc(N)c1Cl)c1ncc(C(=O)Nc2cc(C(F)(F)F)c(Cl)cn2)s1 | -24.4% | -29.1% |
| Clc1cc(Cl)c(OCC#CI)cc1Cl | -35.5% | -23.2% |
| Cc1c(C2CCN(CCc3ccccc3)CC2)noc1-c1ccc(Cl)cc1 | -38% | -39.7% |
| CC1=NN(c2ccc(C(=O)O)cc2)C(=O)/C1=C\c1ccc(-c2cc(C)c(C)cc2[N+](=O)[O-])o1 | -62.3% | -79.6% |
| COc1c(OCCCN2CCOCC2)ccc2c3n(c(=NC(=O)c4cnc(N)nc4)nc12)CCN3 | -59.6% | -46.8% |
| COc1cc(NC(=O)Nc2cccc(CNC(=O)O[C@H]3CCOC3)c2)ccc1-c1cnco1 | -41.5% | -23.6% |
| CC(C)N(C[C@H]1O[C@@H](n2cnc3c(N)ncnc32)[C@H](O)[C@@H]1O)[C@H]1C[C@@H](CCc2nc3cc(C(C)(C)C)ccc3[nH]2)C1 | -24.1% | -26.5% |
| O=C(NC[C@H](O)CO)c1ccncc1Nc1ccc(I)cc1F | -83.4% | -91.2% |
| CN(C)C(=O)[C@H](O)[C@H](Cc1ccccc1)NC(=O)c1cc2cc(Cl)ccc2[nH]1 | -26.8% | 7.41% |
| COC(=O)Nc1ccc(-c2nc(N3CCOCC3)c3cnn(C4CCN(Cc5cccnc5)CC4)c3n2)cc1 | -55.8% | -48.1% |
| Cc1cc(Nc2ccc(NC(=O)c3ccc(Nc4ccnc5ccccc45)cc3)cc2)nc(N)n1 | -91% | -93.7% |
| COc1cc2nc(N3CCC(N4CCCCC4)CC3)nc(NC3CCCCCC3)c2cc1OC | -93.5% | -95.5% |
| COc1ncc(-c2ccc3nccc(-c4ccnnc4)c3c2)cc1NS(=O)(=O)c1ccc(F)cc1F | -93.8% | -89.3% |
| CN(C)C(=O)C(CCN1CCC(O)(c2ccc(Cl)cc2)CC1)(c1ccccc1)c1ccccc1 | -67.6% | -75.2% |
| CCCCc1nc2cc(/C=C/C(=O)NO)ccc2n1CCN(CC)CC | -99.3% | -98.6% |
| COC(=O)Nc1nc2cc(C(=O)c3ccccc3)ccc2[nH]1 | -58.1% | -51.4% |
| O=C(Nc1c[nH]nc1-c1nc2ccc(CN3CCOCC3)cc2[nH]1)NC1CC1 | -72.3% | -71.2% |
| CCC[C@H](Nc1nc(-c2ccc(NC(=O)NCC)c(OC)c2)ncc1C)c1cccnc1 | -57.8% | -49.4% |
| COC(=O)c1ccc2c(C(=Nc3ccc(N(C)C(=O)CN4CCN(C)CC4)cc3)c3ccccc3)c(O)[nH]c2c1 | -73.8% | -34.2% |
| COc1ccc(/C=C\c2cc(OC)c(OC)c(OC)c2)cc1O | -64.6% | -58.3% |
| CNC(=O)c1c(F)cccc1Nc1nc(Nc2cc3c(cc2OC)CCN3C(=O)CN(C)C)nc2[nH]ccc12 | -31.8% | -35% |
| CN1C/C=C/CCOc2cccc(c2)-c2ccnc(n2)Nc2cccc(c2)C1 | -92.8% | -89.6% |
